Source: PubChem BioAssay (Tox21)
Records with an inconclusive call do not appear. Active and inactive are the calls of the source. Unless noted, the call rests on the fitted dose curve; in most records, active means well fitted curve in the direction sought with a large enough effect in the repeat runs; inconclusive means weak or mixed curves; inactive means no such curve, though single readings can be large; an effect the other way counts as inactive or inconclusive.

What was measured:
[1] = qHTS assay for small molecule agonists of the p53 signaling pathway (AID 651631; calls by dose curve; further: nearly all actives have a fitted effect of over 15% in size)
Method in brief: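 HCT-116 cells carrying a beta-lactamase reporter under p53 response elements were dosed with compound for 16 h at 37 °C. LiveBLAzer B/G FRET substrate was then added for 2 h at room temperature, and fluorescence intensity was read to detect pathway agonism.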

[2] = qHTS assay for small molecules that induce genotoxicity in human embryonic kidney cells expressing luciferase-tagged ATAD5 (AID 651632); further: nearly all actives have a fitted effect of over 15% in size
Method in brief: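 HEK293T cells carrying a luciferase reporter tagged to ATAD5 were exposed to compound or DMSO vehicle for 16 hr at 37C, 5% CO2. Amplite was added, and after 30 min at room temperature luciferase activity was read as a marker of ATAD5 induction.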

[3] = qHTS assay for small molecule agonists of the p53 signaling pathway - cell viability (AID 651633; calls by dose curve;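 further: p53RE-bla HCT reporter cells with a stable beta-lactamase p53 reporter; series mostly up to about 83 µM; nearly all actives have a fitted effect of over 30% in size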)
Method in brief: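 p53RE-bla cells, seeded at 4,000 per well and rested 5 h at 37 C/5% CO2, received compounds in DMSO for 16 h at 37 C. CellTiter-Glo was then added, and luminescence was read after 30 min at room temperature to gauge cytotoxicity.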

[4] = qHTS assay for small molecules that induce genotoxicity in human embryonic kidney cells expressing luciferase-tagged ATAD5 - cell viability (AID 651634; calls by dose curve; further: nearly all actives have a fitted effect of over 25% in size)
Method in brief: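 HEK293T cells expressing luciferase-tagged ATAD5 were exposed to compound or DMSO for 15.5 hr at 37C, 5% CO2. Viability was then read as live-cell protease activity by CellTiter-Fluor fluorescence after 30 min at 37C.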

[5] = qHTS assay for small molecule disruptors of the mitochondrial membrane potential - cell viability (AID 720634; calls by dose curve;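 further: human HepG2 liver cancer cells; series mostly up to about 83 µM; nearly all actives have a fitted effect of over 20% in size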)
Method in brief: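 HepG2 cells seeded overnight at 37 C, then exposed to compound or DMSO for 1 hr at 37 C, 5% CO2. m-MPI dye added, then CellTiter-Glo for 30 min at room temperature; viability read as ATP luminescence.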

[6] = qHTS assay for small molecule disruptors of the mitochondrial membrane potential (AID 720635)
Method in brief: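 HepG2 cells (2,000/well) attached overnight at 37C, then took compound for 1 hr at 37C, 5% CO2. Mito-MPS dye was added for 30 min; fluorescence was read at 490/535 nm (monomers) and 540/590 nm (aggregates).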

[7] = qHTS assay to test for compound auto fluorescence at 590 nm (red) in HepG2 cells (AID 720674)
Method in brief: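 Rose Bengal sodium served as the red fluorophore standard. HepG2 monolayers (overnight attachment, MEM with 10% FBS) were exposed to test compounds for 1 hr at 37 C and read at Ex 540/Em 590 nm.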

[8] = qHTS assay to test for compound auto fluorescence at 535 nm (green) in HepG2 cells (AID 720675)
[9] = qHTS assay to test for compound auto fluorescence at 460 nm (blue) in HEK293 cells (AID 720678)
Method in brief: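 After cell attachment (4-5 hr, 37C), compounds were pinned onto HEK293 monolayers in 10% dialyzed FBS medium. The blue channel (405/460 nm) was read following overnight culture. Equivalency was calculated against triamterene.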

[10] = qHTS assay to test for compound auto fluorescence at 590 nm (red) in HEK293 cells (AID 720679)
Method in brief: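 Plates of HEK293 cells (10% dialyzed FBS) are treated with 23 nL compound or DMSO vehicle after a 4-5 hr attachment period, incubated overnight at 37C, and read for red fluorescence at 540/590nm.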

[11] = qHTS assay to test for compound auto fluorescence at 535 nm (green) in HEK293 cells (AID 720680)
[12] = qHTS assay to test for compound auto fluorescence at 460 nm (blue) in HEK293 cell free culture (AID 720681)
Method in brief: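 Test compounds were pinned into cell-free culture medium (DMEM with 10% FBS) and fluorescence was read directly at Ex/Em 405/460 nm. Signals were expressed as fluorescence equivalents of triamterene, with DMSO vehicle as control.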

[13] = qHTS assay to test for compound auto fluorescence at 535 nm (green) in HEK293 cell free culture (AID 720682)
Method in brief: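 Green-label autofluorescence (485 nm excitation, 535 nm emission) measured on compound added to cell-free culture medium (DMEM, 10% FBS). Output is expressed relative to fluorescein.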

[14] = qHTS assay to test for compound auto fluorescence at 590 nm (red) in HEK293 cell free culture (AID 720683)
Method in brief: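 Tox21 10K library compounds were pinned into cell-free DMEM with 10% FBS and fluorescence was read at excitation 540 nm. Activity is expressed as Rose Bengal sodium equivalency.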

[15] = qHTS assay to test for compound auto fluorescence at 460 nm (blue) in HepG2 cell free culture (AID 720685)
Method in brief: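 Compound (23 nL) or DMSO pinned into cell-free MEM with 10% FBS; blue fluorescence read at 405/460 nm excitation/emission, expressed as auto-fluorescence equivalency to triamterene.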

[16] = qHTS assay to test for compound auto fluorescence at 535 nm (green) in HepG2 cell free culture (AID 720686)
[17] = qHTS assay to test for compound auto fluorescence at 460 nm (blue) in HepG2 cells (AID 720687)
Method in brief: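 Cells (2,000/well in MEM with 10% FBS) attached overnight at 37 C, then were exposed to compound or DMSO for 1 hr at 37 C, 5% CO2. Fluorescence read at Ex/Em 405/460 nm, expressed as triamterene-equivalent signal.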

[18] = biological target: Glucocorticoid receptor (Homo sapiens) (UniProt P04150); assay: qHTS assay to identify small molecule agonists of the glucocorticoid receptor (GR) signaling pathway (AID 720691; active means well fitted activation curve with a large enough effect in the signal ratio in the repeat runs, not every such curve was filed as active; the % refers to the signal ratio)
Method in brief: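 GR-bla HeLa cells (beta-lactamase reporter under glucocorticoid response element) were plated 4 h at 37 C/5% CO2, given compounds in DMSO, and incubated 18 h at 37 C. LiveBLAzer B/G FRET substrate was added for 2 h at room temperature, then fluorescence intensity read.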

[19] = biological target: Glucocorticoid receptor (Homo sapiens) (UniProt P04150); assay: qHTS assay to identify small molecule antagonists of the glucocorticoid receptor (GR) signaling pathway (AID 720692; active means well fitted inhibition curve with a large enough effect in the signal ratio in the repeat runs, not every such curve was filed as active; the % refers to the signal ratio)
Method in brief: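 GR-bla HeLa cells (beta-lactamase reporter under glucocorticoid response element) were pre-plated 4 h at 37 C, treated with compounds plus 5 nM dexamethasone (final) for 18 h, then read by LiveBLAzer B/G FRET fluorescence after 2 h.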

[20] = qHTS assay to identify small molecule antagonists of the glucocorticoid receptor (GR) signaling pathway - cell viability counter screen (AID 720693); further: nearly all actives have a fitted effect of over 55% in size
[21] = qHTS assay for identifying genotoxic compounds that show differential cytotoxicity against isogenic chicken DT40 cell lines with known DNA damage response pathways - wild type cell line (AID 743012); further: nearly all actives have a fitted effect of over 60% in size
Method in brief: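 Parental DNA repair-proficient DT40 cells, 300 per well, were pre-incubated ~0.5 h at 37 C/5% CO2, pin-dosed with compounds in DMSO, then incubated 40 h. Viability was read as CellTiter-Glo luminescence after 30 min at room temperature.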

[22] = qHTS assay for identifying genotoxic compounds that show differential cytotoxicity against isogenic chicken DT40 cell lines with known DNA damage response pathways - Rev3 mutant cell line (AID 743014); further: nearly all actives have a fitted effect of over 55% in size
[23] = qHTS assay for identifying genotoxic compounds that show differential cytotoxicity against isogenic chicken DT40 cell lines with known DNA damage response pathways - Rad54/Ku70 mutant cell line (AID 743015); further: nearly all actives have a fitted effect of over 60% in size

Measured: Potency

Glucocorticoid receptor (Homo sapiens), sequence (P04150 whole entry, looked up): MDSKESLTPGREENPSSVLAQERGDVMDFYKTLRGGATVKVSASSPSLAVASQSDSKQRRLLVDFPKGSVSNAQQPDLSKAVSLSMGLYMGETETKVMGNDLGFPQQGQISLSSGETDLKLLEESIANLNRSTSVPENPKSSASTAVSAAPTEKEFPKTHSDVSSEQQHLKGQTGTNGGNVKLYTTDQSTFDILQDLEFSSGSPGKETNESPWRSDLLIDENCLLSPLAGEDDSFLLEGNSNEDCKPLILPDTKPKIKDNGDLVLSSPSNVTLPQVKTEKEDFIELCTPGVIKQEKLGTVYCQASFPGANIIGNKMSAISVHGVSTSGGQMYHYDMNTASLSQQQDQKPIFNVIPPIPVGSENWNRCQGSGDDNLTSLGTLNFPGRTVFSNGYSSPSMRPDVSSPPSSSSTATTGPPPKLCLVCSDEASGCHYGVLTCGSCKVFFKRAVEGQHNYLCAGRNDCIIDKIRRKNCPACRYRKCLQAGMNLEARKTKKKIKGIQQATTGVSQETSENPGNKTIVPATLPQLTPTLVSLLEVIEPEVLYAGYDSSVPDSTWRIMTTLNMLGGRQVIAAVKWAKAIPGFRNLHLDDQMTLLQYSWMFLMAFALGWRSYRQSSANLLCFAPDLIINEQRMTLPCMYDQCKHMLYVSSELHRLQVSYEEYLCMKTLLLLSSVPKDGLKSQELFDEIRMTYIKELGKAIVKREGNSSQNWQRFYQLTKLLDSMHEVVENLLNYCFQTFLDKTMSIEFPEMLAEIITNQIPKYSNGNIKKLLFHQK

O=C(O)/C=C\C(=O)O
inactive: all assays above
